# This is part of a sample that, as a whole, favours compounds with a hit. Of some 83,000 tested, about 20% had one in any assay.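 Results are percent growth after 48 hours of single-concentration exposure. 100 means growth as in untreated cells, lower positive values show inhibition; negative values down to -100 show cell death.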 Values without a mark were called inactive. Calls of active or inactive are those of the source. Rule for the calls: active = growth percent below 10; inactive = the rest.
# Assays:
# Assay in all cases: NCI-60 one-dose screen, 48 h (100 = growth as untreated, 0 = no growth, -100 = all killed)
# Details in all cases: 10 µM unless noted
# [1] = system: NCI-H23 lung
# [2] = system: NCI-H226 lung
# [3] = system: NCI-H322M lung
# [4] = system: HOP-62 NSCLC
# [5] = system: NCI-H460 lung
# [6] = system: HOP-92 NSCLC
# [7] = system: NCI-H522 lung
# [8] = system: A549/ATCC NSCLC
# [9] = system: 786-0 renal
# [10] = system: COLO 205 colon
# [11] = system: DU-145 prostate
# [12] = system: K-562 leukemia
# [13] = system: MALME-3M melanoma
# [14] = system: MDA-MB-231 breast
# [15] = system: RXF 393 renal
# [16] = system: SF-268 CNS
# [17] = system: SF-295 CNS
# [18] = system: SF-539 CNS
# [19] = system: UACC-257 melanoma
# [20] = system: M14 melanoma
Compound,growth [1],growth [2],growth [3],growth [4],growth [5],growth [6],growth [7],growth [8],growth [9],growth [10],growth [11],growth [12],growth [13],growth [14],growth [15],growth [16],growth [17],growth [18],growth [19],growth [20]
O=c1scc(-c2ccc(C(F)(F)F)cc2)s1,89%,91%,90.5%,92.3%,102%,81%,67.5%,79.1%,90.3%,131%,110%,99.9%,115%,104%,87.4%,100%,85.6%,111%,82.9%,104%
Cc1cn(-c2cc(NC(=O)c3cncc(C#Cc4cnc(N)c5ncccc45)c3)cc(C(F)(F)F)c2)cn1,43.5%,45.7%,83.4%,70.9%,71.2%,43.3%,52.2%,88.1%,71.6%,28.4%,93.7%,5.81% (active),23.8%,47.1%,59.6%,67.2%,91%,72.3%,62.5%,29.8%
CCN(C)S(=O)(=O)Nc1cccc(Nc2ncnc3cc(NC(=O)CCl)ccc23)c1Cl,-27.1% (active),6.77% (active),73.9%,-50.1% (active),-22.5% (active),24.6%,-70.6% (active),18.5%,-82.8% (active),-33.9% (active),-49.8% (active),4.5% (active),-51.7% (active),-38.4% (active),-11.9% (active),7.08% (active),15.3%,-40.3% (active),34.4%,15.1%
CN1CCN(c2cc(Nc3cc(C4CC4)[nH]n3)nc(Nc3ccc(CC(=O)NCc4cccc(F)c4)cc3)n2)CC1,23.2%,3.21% (active),20.5%,8.32% (active),13%,-15.6% (active),61.2%,24.3%,18.3%,-54.9% (active),41.7%,20.7%,34.7%,14.4%,-56.5% (active),30.2%,49.4%,-22.9% (active),40.9%,23.7%
O=C(Nc1ccc(OS(=O)(=O)c2ccc(F)cc2)cc1)C1CCCCCC1,83.6%,94.3%,106%,98.6%,95.5%,83.4%,81.2%,92.5%,96.6%,64.6%,90.6%,55.4%,99.6%,82.7%,105%,88.2%,98%,89.7%,93.9%,85.9%
Nc1ncc(-c2ccc3ncnc(Nc4cccc(Cl)c4)c3c2)cn1,58.9%,51.3%,4.75% (active),37.8%,54.8%,11.8%,3.25% (active),35.1%,40.8%,51.2%,28.9%,58.2%,40.4%,42.1%,25.2%,42%,44.2%,54.2%,65.7%,60.6%
COc1cc2c(cc1OCCCN1CCN(CCCOc3cc4c(cc3OC)C(=O)N3CCC[C@H]3C=N4)CC1)C=CC(C)(C)O2,-58.5% (active),-70.3% (active),-80.7% (active),-50.9% (active),-94.8% (active),-29.6% (active),-80.5% (active),-79.2% (active),-97.1% (active),-76.8% (active),-100% (active),-35.8% (active),-89.1% (active),-81.9% (active),-92% (active),-91.9% (active),-59.2% (active),-100% (active),-62.4% (active),-74.2% (active)
C=C1C(=O)O[C@H]2[C@H]1CC/C(COC(=O)/C=C\C(=O)NCc1ccc(Cn3c(=O)sn(CCI)c3=O)cc1)=C\CC[C@@]1(C)O[C@@H]21,84.1%,83%,86.6%,130%,91.9%,46%,-84% (active),98.1%,37.4%,-32.8% (active),34.4%,4.34% (active),-30% (active),64.6%,11.6%,70.2%,105%,52%,67.7%,36.2%
COC(=O)/C=C1/SC(=Nc2cccc(OC)c2)N(CCc2c[nH]c3ccc(O)cc23)C1=O,76.1%,89.6%,95.2%,69.8%,61.3%,50.4%,54.3%,87.3%,74.3%,106%,33.1%,34.1%,79.5%,66.6%,52.6%,67%,81.4%,72.4%,57.7%,51.3%
O=C(/C=C/c1cccc(Cl)c1)c1cccc(OCCCOc2cccc(C(=O)/C=C/c3cccc(Cl)c3)c2)c1,89.2%,96.3%,106%,102%,103%,66.8%,87.4%,100%,98.8%,106%,108%,86.9%,116%,94.9%,104%,98.8%,95.1%,106%,102%,89.9%
CCC1=C[C@@H]2C[C@]3(C(=O)OC)c4[nH]c5ccccc5c4CC[N@+](CC(=O)Nc4cc5c(cc4OC)N(C)[C@H]4[C@@](O)(C(=O)OC)[C@H](OC(C)=O)[C@]6(CC)C=CCN7CC[C@]54[C@@H]76)(C2)[C@H]13,104%,98.7%,102%,99.5%,109%,88%,92.4%,100%,99.1%,104%,117%,106%,102%,98.2%,114%,105%,107%,106%,101%,97.7%
CCNCCNc1cc(-c2ccc(C(F)(F)F)cc2)c(C#N)c2nc3ccccc3n12,-83.7% (active),-66.1% (active),-56.2% (active),-67.7% (active),-81.4% (active),-81.2% (active),-69% (active),-76.4% (active),-96.2% (active),-80.4% (active),-95.1% (active),-50.9% (active),-78.1% (active),-79.8% (active),-93.9% (active),-75.3% (active),-72.5% (active),-88% (active),-80.2% (active),-82.5% (active)
O=S(=O)(c1ccccc1)n1cc2c(c1)-c1nc(Nc3ncccn3)sc1CC2,61.9%,25.9%,63.6%,22.1%,68.4%,22%,55.3%,35.2%,18.3%,61.9%,34.6%,73.8%,50.3%,52.5%,34.6%,66.3%,67.3%,35.6%,50.4%,45.8%
CCCCCCCCCCC(CN(CC)CC)C(O)c1ccccc1 (stereo not given),38%,15.4%,80.3%,53.4%,21.7%,-1.6% (active),-14.4% (active),54.7%,49.1%,-42.6% (active),29.1%,-21.2% (active),-37.3% (active),10.1%,-7.14% (active),40.5%,36.5%,32.1%,18.2%,-44.1% (active)

# — PubChem BioAssay (NCI)
